Measured values published in PubChem BioAssay (NCI).
About 79,000 compounds went through this panel and 15% of them were active in at least one assay; those are over-represented in the sample as a whole. Values without a mark were called inactive. The source made the active and inactive calls. No stated cut-off is given here; in the data, active means growth inhibition above about 70%; inactive means the rest.

Experiments:
[1] = NCI Yeast Anticancer Drug Screen. Data for the rad52 strain (AID 147);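 further: 0% = growth of vehicle-treated control cultures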; details: S. cerevisiae rad52 mutant growth inhibition, stronger effect = higher value
Summary of the method: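 Measured: yeast growth inhibition. System: strain with a defined DNA damage repair alteration. Reference: vehicle-treated control cultures.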

[2] = NCI Yeast Anticancer Drug Screen. Data for the wt1 strain (AID 149);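 further: 0% = growth of vehicle-treated wt1 cultures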; details: S. cerevisiae wt1 strain (SPY 50644) growth inhibition, stronger effect = higher value
Summary of the method: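 Each compound is tested on wt1 yeast and the loss of growth versus vehicle gives the inhibition value.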

[3] = NCI Yeast Anticancer Drug Screen. Data for the mgt1 strain (AID 153); details: S. cerevisiae mgt1 mutant growth inhibition, stronger effect = higher value
Summary of the method: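 After exposure of the mgt1 yeast mutant to compound, growth was measured and reported as inhibition compared with vehicle controls.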

[4] = NCI Yeast Anticancer Drug Screen. Data for the rad50 strain (AID 155);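 further: 0% = growth of vehicle-only cultures of the same strain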; details: S. cerevisiae rad50 strain growth inhibition, stronger effect = higher value
Summary of the method: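 Vehicle-treated cultures provide the reference for the growth inhibition reported for compound-exposed, repair-deficient yeast.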

[5] = NCI Yeast Anticancer Drug Screen. Data for the mec2-1 strain (AID 157); details: S. cerevisiae mec2-1 strain, stronger effect = higher value
Summary of the method: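 Test agents were screened against the mec2-1 yeast strain, with defined DNA repair or cell cycle alteration. Growth was scored as inhibition against vehicle-only controls.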

[6] = NCI Yeast Anticancer Drug Screen. Data for the rad14 strain (AID 159);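 further: 0% = growth of vehicle-treated control cultures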; details: S. cerevisiae rad14 strain growth inhibition, stronger effect = higher value
Summary of the method: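 Inhibition of growth is reported for a repair-deficient yeast mutant following compound treatment, calculated relative to cultures that received vehicle.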

[7] = NCI Yeast Anticancer Drug Screen. Data for the sgs1 mgt1 strain (AID 161);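 further: 0% = growth of cultures given vehicle only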; details: S. cerevisiae sgs1 mgt1 strain, stronger effect = higher value
Summary of the method: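 Genetically altered yeast, compound exposure, growth inhibition relative to vehicle.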

[8] = NCI Yeast Anticancer Drug Screen. Data for the CLN2oe strain (AID 163);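 further: 0% = growth of vehicle-only control cultures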; details: S. cerevisiae CLN2oe strain, stronger effect = higher value
Summary of the method: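 Here, growth inhibition in a cell-cycle-altered yeast strain after compound exposure was quantified against vehicle control growth.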

[9] = NCI Yeast Anticancer Drug Screen. Data for the bub3 strain (AID 167); details: S. cerevisiae bub3 mutant strain, stronger effect = higher value
Summary of the method: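 Mutant yeast screening strain plus compound; vehicle-treated cultures serve as the 0% inhibition reference.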

[10] = NCI Yeast Anticancer Drug Screen. Data for the wt2 strain (AID 169); details: S. cerevisiae wt2 strain growth inhibition, stronger effect = higher value
Summary of the method: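 Genetically defined yeast strains from a DNA-repair/cell-cycle panel were used. Compound-exposed yeast growth was measured, and the inhibition was calculated relative to vehicle treatment.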

[11] = NCI Yeast Anticancer Drug Screen. Data for the mlh1 strain (AID 171);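 further: 0% = growth of vehicle-treated control cultures of the same strain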; details: S. cerevisiae mlh1 strain growth inhibition, stronger effect = higher value
Summary of the method: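 Here the genetically defined yeast mutant is grown with each compound, and the extent to which its growth falls below that of vehicle-exposed cells is reported.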

[12] = NCI Yeast Anticancer Drug Screen. Data for the sgs1 strain (AID 173);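 further: 0% = growth of vehicle-only control cultures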; details: S. cerevisiae sgs1 mutant, stronger effect = higher value
Summary of the method: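 Relative growth inhibition, referenced to vehicle, was determined in a yeast strain with a defined alteration affecting DNA damage repair or cell cycle control after compound exposure.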

[13] = NCI Yeast Anticancer Drug Screen. Data for the mlh1 rad18 strain (AID 175); details: S. cerevisiae mlh1 rad18 strain growth inhibition, stronger effect = higher value
Summary of the method: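 In this whole-cell yeast screen, a strain with altered DNA damage repair is challenged with compound, and its growth is measured against matched vehicle-treated controls.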

[14] = NCI Yeast Anticancer Drug Screen. Data for the rad18 strain (AID 177); details: S. cerevisiae rad18 mutant growth inhibition, stronger effect = higher value
Summary of the method: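 Screen uses a yeast strain with a defined lesion in DNA damage repair; compound effect is read as loss of growth compared to untreated vehicle cultures.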

[15] = at 5.0 µM (retest, dose inferred, filed as 0.5)
[16] = at 50.0 µM (retest, dose inferred, filed as 5.0)

`S=C1N(c2ccc(Cl)cc2)C2=C(N=Nc3ccccc3)C(=Nc3ccccc3S2)N1c1ccccn1` showed a growth inhibition ([1]; at 1.2 µM) of 8%, a growth inhibition ([1]; at 3.7 µM) of 16% and a growth inhibition ([1]; at 11.0 µM) of 51%. For the same molecule, the growth inhibition ([1]; at 33.0 µM) was 98% (active), the growth inhibition ([1]; at 100.0 µM) was 99% (active) and the growth inhibition ([2]; at 1.2 µM) was -3%. For the same molecule, the growth inhibition ([2]; at 3.7 µM) was -3%, the growth inhibition ([2]; at 11.0 µM) was 3% and the growth inhibition ([2]; at 33.0 µM) was 29%. For the same molecule, the growth inhibition ([2]; at 100.0 µM) was 85% (active), the growth inhibition ([3]; at 1.2 µM) was 13% and the growth inhibition ([3]; at 3.7 µM) was 15%. For the same molecule, the growth inhibition ([3]; at 11.0 µM) was 66%, the growth inhibition ([3]; at 33.0 µM) was 99% (active) and the growth inhibition ([3]; at 100.0 µM) was 99% (active). For the same molecule, the growth inhibition ([4]; at 1.2 µM) was 6%, the growth inhibition ([4]; at 3.7 µM) was 12% and the growth inhibition [4, 15] was 41%. The growth inhibition ([4]; at 11.0 µM) was 42%, the growth inhibition ([4]; at 33.0 µM) was 95% (active) and the growth inhibition [4, 16] was 99% (active). For the same molecule, the growth inhibition ([4]; at 50.0 µM) was 98.5% (active), the growth inhibition ([4]; at 100.0 µM) was 99% (active) and the growth inhibition ([5]; at 1.2 µM) was 20%. For the same molecule, the growth inhibition ([5]; at 3.7 µM) was 23%, the growth inhibition [5, 15] was 3% and the growth inhibition ([5]; at 11.0 µM) was 62%. For the same molecule, the growth inhibition ([5]; at 33.0 µM) was 99% (active), the growth inhibition [5, 16] was 100% (active) and the growth inhibition ([5]; at 50.0 µM) was 98.5% (active). The growth inhibition ([5]; at 100.0 µM) was 99% (active), the growth inhibition ([6]; at 1.2 µM) was 14% and the growth inhibition ([6]; at 3.7 µM) was 19%. The growth inhibition ([6]; at 11.0 µM) was 40%, the growth inhibition ([6]; at 33.0 µM) was 90% (active) and the growth inhibition ([6]; at 100.0 µM) was 99% (active). For the same molecule, the growth inhibition [7, 15] was 54%, the growth inhibition [7, 16] was 99% (active) and the growth inhibition ([7]; at 50.0 µM) was 99% (active). It also gave a growth inhibition ([8]; at 1.2 µM) of -3%, a growth inhibition ([8]; at 3.7 µM) of -7% and a growth inhibition ([8]; at 11.0 µM) of 3%. The growth inhibition ([8]; at 33.0 µM) was 24%, the growth inhibition ([8]; at 100.0 µM) was 69% and the growth inhibition ([9]; at 1.2 µM) was 22%. It also gave a growth inhibition ([9]; at 3.7 µM) of 22%, a growth inhibition [9, 15] of 53% and a growth inhibition ([9]; at 11.0 µM) of 41%. The growth inhibition ([9]; at 33.0 µM) was 84% (active), the growth inhibition [9, 16] was 99% (active) and the growth inhibition ([9]; at 50.0 µM) was 98.3% (active). The growth inhibition ([9]; at 100.0 µM) was 98% (active), the growth inhibition ([10]; at 1.2 µM) was -1% and the growth inhibition ([10]; at 3.7 µM) was -1%. For the same molecule, the growth inhibition ([10]; at 11.0 µM) was 4%, the growth inhibition ([10]; at 33.0 µM) was 23% and the growth inhibition ([10]; at 100.0 µM) was 50%. For the same molecule, the growth inhibition ([11]; at 1.2 µM) was 9%, the growth inhibition ([11]; at 3.7 µM) was 12% and the growth inhibition ([11]; at 11.0 µM) was 29%. The growth inhibition ([11]; at 33.0 µM) was 94% (active), the growth inhibition ([11]; at 100.0 µM) was 99% (active) and the growth inhibition ([12]; at 1.2 µM) was 9%. For the same molecule, the growth inhibition ([12]; at 3.7 µM) was 19%, the growth inhibition ([12]; at 11.0 µM) was 52% and the growth inhibition ([12]; at 33.0 µM) was 98% (active). For the same molecule, the growth inhibition ([12]; at 100.0 µM) was 99% (active), the growth inhibition [13, 15] was 32% and the growth inhibition [13, 16] was 99% (active). The growth inhibition ([13]; at 50.0 µM) was 99% (active), the growth inhibition ([14]; at 1.2 µM) was 9% and the growth inhibition ([14]; at 3.7 µM) was 16%. The growth inhibition ([14]; at 11.0 µM) was 44%, the growth inhibition ([14]; at 33.0 µM) was 94% (active) and the growth inhibition ([14]; at 100.0 µM) was 99% (active).
